According to PubChem BioAssay (NCI):
This is part of a sample that, as a whole, favours compounds with a hit. Of some 83,000 tested, about 20% had one in any assay.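 A percent growth of 40 corresponds to 60% growth inhibition; 0 means no net growth; -100 means all cells died. Active threshold: below 10.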 Unmarked numbers belong to inactive results. Activity calls are given as the source filed them.

tested on: NCI-H322M lung; experiment: NCI-60 one-dose screen, 48 h (100 = growth as untreated, 0 = no growth, -100 = all killed); settings: 10 µM unless noted
Method: Growth inhibition of the NCI-H322M human Non-Small Cell Lung tumor cell line is measured as a screen for anti-cancer activity. Cells are grown in 96 well plates and exposed to the test compound for 48 hours. Compounds are tested at a single concentration, which is 10^-5 M for most compounds. The reported endpoint is percent growth (GI% or GIPRCNT), where numbers from 0 - 100% represent growth inhibition, and numbers from -100% - 0 represent cell death. For example, a value of 40 represents 60% growth inhibition. A value of 0 means no net growth occurred over the course of the experiment. A value of -40 indicates 40% of cells at the beginning of the experiment died by the end of the experiment. A value of -100 means all cells are dead at the end of the experiment.
NCI-60 Human Tumor Cell Lines Screen was performed using the standard one-dose NCI protocol, which is described in more detail at https://dtp.cancer.gov/discovery_development/nci-60/default.htm.
Compounds with GIPRCNT values below 10 were considered active. Activity score was based on GIPRCNT using the following formula: […]
Score is 0 for GIPRCNT values of 100 or above, 50 for GIPRCNT values of 0, and 100 for GIPRCNT values of -100.

Compound | growth
O=C(COc1ccc(-c2nc3cc(Cl)c(Cl)cc3[nH]2)cc1)N=Nc1c(O)[nH]c2ccc(Cl)cc12 | 94.9%
CC(C)=CC(=O)OCC(=O)O[C@@H]1C[C@]2(C(C)C)O[C@@]1(C)[C@@H]1CC[C@@H](C)[C@H]1[C@@H]2OC(=O)/C=C/c1ccccc1 | 90.7%
C=C(C)[C@@H]1CC[C@]2(C(=O)O)CC[C@]3(C)[C@H](CC[C@@H]4[C@@]5(C)CCC(NC(=O)c6cccc(OC(C)=O)c6OC(C)=O)C(C)(C)[C@@H]5CC[C@]43C)[C@@H]12 (stereo not given in full) | 8.78% (active)
CCCCNC(=O)CC1=C(C)/C(=C/c2[nH]c(-c3ccc[nH]3)cc2OC)N=C1C | 50%
COC(=O)[C@]1(C)CCC[C@]2(C)[C@H]3C[C@H]4C(C(C)C)=C[C@]3(CC[C@H]21)[C@@H]1C(=O)CC[C@H](OCCC#N)[C@@H]14 | 106%
COc1ccc(C2=C(Br)C(=O)c3nc(C)ccc3C2=O)cc1 | 88.4%
O=C(O)CCN1C(=O)/C(=C/C(Cl)=C/c2ccccc2)SC1=S | 61%
O=C(Nc1ccc(Oc2cccc(F)c2)c(Cl)c1)c1cccnc1 | 50.8%
O=C1C(Cl)=C(NCCCCCCNC2=C(Cl)C(=O)c3ccccc3C2=O)C(=O)c2ccccc21 | 92.2%
Cc1ccc2c(c1)=C/C(=C\c1cc(-c3ccccc3)oc1O)C(=O)N=2 | 104%
Cc1csc(Nc2nc(-c3ccccn3)nc(C(Cl)(Cl)Cl)n2)n1 | 80.5%
CCCCn1c(=O)[nH]c(N)c([C@@H]2c3c([nH]c(=O)n(CCCC)c3=O)Oc3ccc4ccccc4c32)c1=O | 74.9%
CC(=O)c1c(C)nc(SCC(=O)Nc2cccc(O)c2)n1-c1ccc(Cl)cc1 | 91.2%
O=C(CSc1nc2ccc([N+](=O)[O-])cc2[nH]1)Nc1ccc([N+](=O)[O-])cc1 | 43.9%
CCSc1oc(-c2ccccc2)nc1[P+](c1ccccc1)(c1ccccc1)c1ccccc1 | -6.18% (active)
O=C(O)c1ccc(-n2cc(/C=N/Nc3ccccc3)c(-c3ccc(F)cc3F)n2)cc1 | 62.1%
COc1ccc(Nc2nc(-c3cc(O)c(C)c(C)c3O)cs2)cc1 | 90.9%
COCCOc1cc2ncnc(N3CCN(c4cc(S(C)(=O)=O)c(C)cc4Cl)CC3)c2cc1OCCOC | 105%
CCOC(=O)c1cc(C)n(-c2ccc(C(=O)O)cc2)c1C | 114%
O=C1/C(=C/c2cn(-c3ccccc3)nc2-c2ccccc2)SC(=S)N1C1CCCCC1 | 105%

Compound | growth
c1ccc2cc(C[n+]3ccn(CCCCCCCCCCn4cc[n+](Cc5ccc6ccccc6c5)c4)c3)ccc2c1 | 34.5%
COc1ccc(C(O)c2cc3c(N)c(C(=O)Nc4cccc(Br)c4)sc3nc2C)cc1 (stereo not given) | 45.9%
O=S(=O)(NCCNc1nccc(-c2c(-c3ccc(F)c(O)c3)nc3occn23)n1)c1ccc(Cl)cc1 | 97.1%
CCN(CC)CCn1c2ccc(OC)cc2c2sc3cc(OC)ccc3c(=O)c21 | 29.8%
CCN(CC)CCn1c2ccc(O)cc2c2sc3cc(O)ccc3c(=O)c21 | 30%
CNC(=O)c1[nH]cc(-c2ccc(OC)cc2)c1-c1cc(OC)c2c(c1OC)OCO2 | 96.2%
CCCNc1nc2ccccc2c2c1S(=O)(=O)c1ccc(Cl)cc1C2=O | 32.7%
O=C(Nc1ccc(Oc2cccc(Cl)c2)c(Cl)c1)c1cccnc1 | 47.1%
COc1ccc(/C=C/C(=O)c2cccc(OCCCCOc3cccc(C(=O)/C=C/c4ccc(OC)c(OC)c4)c3)c2)cc1OC | 87.3%
COc1ccccc1NC(=O)N=Nc1c(O)[nH]c2ccccc12 | 81.2%
O=C(CSc1nnc(-c2cnccn2)n1-c1ccccc1)c1ccc(Cl)cc1 | 95.5%
Nc1n[nH]c2ccc([C@H]3[C@@H]4C5CCC(C5)[C@@H]4c4c(ccc5[nH]ncc45)N3S(=O)(=O)C3CC3)cc12 (stereo not given in full) | 38.6%
C=C(CBr)[C@@H]1CC[C@]2(C(=O)O)CC[C@]3(C)[C@H](CC[C@@H]4[C@@]5(C)CCC(=O)C(C)(C)[C@@H]5CC[C@]43C)[C@@H]12 | 92.2%
CCOC(=O)c1c2c(n3cccc(F)c13)C(=O)c1ncccc1C2=O | 6.61% (active)
O=C(Nc1ccccc1O)c1ccc(CNC(=O)c2sccc2Nc2ccnc(C(F)(F)F)c2)cc1 | 51%
N#Cc1c(-c2ccccc2)[nH]c2ncc(-c3ccccc3)n2c1=O | 88.6%
COc1cc(-c2cncn2-c2ccc(-c3nc4ccc(F)cc4s3)cc2)ccc1F | 103%
C#Cc1c2c(c(OC)c3c1OCO3)[C@H]([C@H]1OC(=O)c3c1ccc(OC)c3OC)N(C)CC2 | 94%
CC(=O)O[C@H]1CC2CCC3C(CC[C@@]4(C)C3C[C@H]([N+]3(C)CCCCC3)[C@@H]4OC(C)=O)[C@@]2(C)C[C@@H]1N1CCCCC1 (stereo not given in full) | 110%
C1CCC([PH+](C2CCCCC2)C2CCCCC2[PH+](C2CCCCC2)C2CCCCC2)CC1.[Au].[CH-]1CCCCC1C1CCCC[N-]1 (stereo not given) | -52% (active)
